Screens deposited in PubChem by National Center for Advancing Translational Sciences (NCATS).
HT1080-NT tox: qHTS for induction of synthetic lethality in tumor cells producing 2HG: qHTS for the HT-1080-NT fibrosarcoma cell line. 360,000 compounds, 1.6% hits. Potency, µM (titrated, usually from 46.1 µM), for the others: at the highest dose activity, negative = less viability, hits mostly cytotoxic. HT-1080-NT fibrosarcoma viability, CellTiter-Glo ATP luminescence, 48 h;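 also: NT is the 2HG producing partner of a matched IDH1 knockdown line; potency is read from the fitted curve at half-maximal effect; 0% = DMSO-treated cells and -100% = media-only wells without cells; nearly all actives have a fitted effect of over 55% in size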
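Viability by CellTiter-Glo luminescence after 48 h compound exposure at 37C of HT-1080-NT cells (750/well, RPMI, 5% FBS). % activity scaled between DMSO wells and medium-only wells, then curve-fitted and categorized by curve class.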
IL1B secr inh: qHTS for Inhibitors of Inflammasome Signaling: IL-1-beta AlphaLISA Primary Screen; THP-1 LPS/ATP IL-1B secretion, AlphaLISA, 16 h; hits give low values; activity change, % at 57.5 µM; 360,000 compounds, 4.7% hits; AID 743279, 2014; in the data active = activity change below about -50%; inconclusive = mostly about -30% to -49%
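Secreted IL-1B measured by AlphaLISA bead assay after 16 h compound exposure of THP-1 cells; compounds (final up to 57.5 uM) added 1 h before LPS (250 ng/mL) and ATP (1.25 mM) stimulation; lower signal means less secretion.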
HT1080 IDH1KD tx: qHTS for induction of synthetic lethality in tumor cells producing 2HG: qHTS for the HT-1080-IDH1KD cell line; HT-1080 IDH1 knockdown viability, ATP luminescence, 48 h; Potency, µM (titrated, usually from 46.1 µM), inactives show at the top dose activity, negative = toxicity, most hits filed as cytotoxic; 360,000 compounds, 2% hits; AID 686971, 2013;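 also: potency is read from the fitted curve at half-maximal effect; 0% = DMSO wells and -100% = cell-free medium wells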
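Using the IDH1-knockdown HT-1080 line run in the same batch and compound series as the NT line, viability after 48 h at 37 °C was determined by CellTiter-Glo luminescence and expressed as % activity.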
uPA generation: qHTS for Inhibitors of Cell Surface uPA Generation. cell surface uPA generation assay, qHTS. Potency, µM (series often up to 38.3 µM), for inactives: at the top dose activity change, negative = inhibition, usual class: inhibitors. 330,000 compounds, 0.31% hits. AID 540303, 2011; active = well fitted inhibition curve with a large enough effect; inconclusive = small, poorly fitted or top-dose-only effect; inactive = no such curve, though single readings can be large or run the other way; tested in mouse RAW 264.7 cells; also: potency is read from the fitted curve at half-maximal effect; nearly all actives have a fitted effect of over 55% in size
DT40 TDP1 no CPT: qHTS for Inhibitors of human tyrosyl-DNA phosphodiesterase 1 (TDP1): qHTS in cells in absence of CPT; AID 686978, 2013; Potency, µM (highest dose often 46.2 µM), inactives show top-dose activity change, negative = growth inhibition, actives largely listed as inhibitors; 420,000 compounds, 15% hits; DT40 Tdp1-/- hTDP1 cells, no CPT, ATP luminescence, 48 h; also: potency is read from the fitted curve at half-maximal effect; nearly all actives have a fitted effect of over 55% in size
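A cellular qHTS used chicken DT40 cells lacking endogenous Tdp1 but carrying stably transfected human TDP1. Compounds were applied without camptothecin, and cell growth kinetics were judged by ATP-dependent luminescence after ≥48 hr.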
TDP1 cell CPT: qHTS for Inhibitors of human tyrosyl-DNA phosphodiesterase 1 (TDP1): qHTS in cells in presence of CPT; Potency, µM (doses to about 46.2 µM), without a hit: at the top dose activity change, negative = growth inhibition, actives largely listed as inhibitors; 420,000 compounds, 12% hits; chicken DT40 Tdp1-/-;hTDP1 cells + 20 nM CPT, ATP luminescence, 48 h; also: potency is read from the fitted curve at half-maximal effect; nearly all actives have a fitted effect of over 55% in size
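Cell growth measured by CellTiter-Glo luminescence after a minimum 48 h, 37 C compound exposure with 20 nM CPT in Tdp1-knockout DT40 cells stably expressing hTDP1, seeded 400/well; qHTS titration format.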
Starred values were filed as active, the others as inactive; ? = inconclusive; nt = no result shown; ! = not confirmed by another sample; [ ] = remark or other dose. Only some compounds are listed: those with a hit (about 19% of all), similar ones and a draw of the others. Unless noted, calls follow the shape of the dose curve; as a rule, active = well fitted curve in the direction sought with a large enough effect; inconclusive = small, poorly fitted or top-dose-only effect, or another doubt; inactive = no such curve, though single readings can be large; an effect the other way counts as inactive or inconclusive. Unless noted, % is scaled to controls: 0 for no effect and ±100 for the full control effect.

SMILES | HT1080-NT tox | IL1B secr inh | HT1080 IDH1KD tx | uPA generation | DT40 TDP1 no CPT | TDP1 cell CPT
CN(C)CC(C(=O)Cc1ccccc1)c1ccccc1 (stereo not given) | 16µM* | -96* | 8.2µM* | ? | 0.65µM* | 0.92µM*
COCCN1C(=O)NC(=O)/C(=C\c2ccc(Br)cc2)C1=O | -1% | -2 | -3% | -9% | ? | 21µM*
CC(=O)N1CCN(c2ccc(OC[C@@H]3CO[C@@](Cn4ccnc4)(c4ccc(Cl)cc4Cl)O3)cc2)CC1 | nt | nt | nt | nt | 16µM* | 16µM*
CCOC(=O)CSc1ccc(C(=O)N2CCC3(CC2)OCCO3)cc1[N+](=O)[O-] | 1% | 11 | 0% | 5% | 22% | -8%
CC(C)(C)c1ccc(/C=C2\Oc3cc(OC(=O)N4CCOCC4)ccc3C2=O)cc1 | 21µM* | -77* | 18µM* | -5% | 26µM* | 16µM*
Cc1[nH]c2c(Cl)cccc2c(=O)c1CN1CCCCCC1 | 11% | 0 | 13% | -4% | -16% | ?
CN(C)CCNC(=O)c1cccn(Cc2cccc(C(F)(F)F)c2)c1=O | 8% | -11 | 0% | 0% | ? | 23µM*
O=c1[nH]c2ccccc2n1C1CCN(C(c2ccccc2OC(F)(F)F)c2nnnn2Cc2ccccc2)CC1 (stereo not given) | 26µM* | -16 | ? | nt | 10µM* | 10µM*
O=C1Nc2cc(Cl)c(Cl)cc2N2CCNC[C@H]12 | nt | nt | nt | nt | ? | -31%
COc1ccc(-n2c(O)c(C=NCCN(C)C)c(=O)[nH]c2=O)cc1 | 11% | 11 | 5% | 5% | -1% | -23%
CCOc1ccc(-c2nc3cc(NC(=O)COc4cccc(C)c4)ccc3o2)cc1 | nt | nt | nt | nt | 16µM* | 3.7µM*
CN1CC(C(=O)c2ccc([N+](=O)[O-])cc2)C(c2ccc(Cl)cc2)C1 (stereo not given) | -2% | nt | -24% | -1% | ? | ?
COc1ccc(OCC(=O)N2CCN(CCc3ccccn3)CC2)cc1 | nt | nt | nt | nt | -15% | 5%
CN(C)c1ccc(/C=C2/C(=O)NC(=O)N(CCc3ccc(F)cc3)C2=O)cc1 | 12% | 2 | 0% | 22% | ? | ?
c1ccc2c(c1)Sc1ccccc1N2CC1CN2CCC1CC2 (stereo not given) | -7% | -24 | -4% | 3% | 6.7µM* | 2.7µM*!
O=C(OCc1cc(=O)n2nc(C3CC3)sc2n1)c1ccc(NC(=O)c2ccccc2Cl)cc1 | nt | nt | nt | nt | 7.3µM* | ?
O=C(O)c1ccc2[nH]cc(CCCCN3CC=C(c4ccccc4)CC3)c2c1 | nt | nt | nt | nt | -11% | 10%
CCOC(=O)CCCc1cc[c]([Sb](=[O])([OH])[OH])cc1 | nt | nt | nt | nt | -8% | -6%
Cc1cccc(OP(=O)(NCc2ccccc2)Oc2cccc(C)c2)c1 | -11% | -27 | -17% | 1% | 26µM* | ?
Cc1cccc2nc(-c3ccccc3)c(-c3ccc(CN4CCC(n5c(=O)[nH]c6ccccc65)CC4)cc3)nc12 | ? | -51* | ? | nt | 13µM* | 9.2µM*
Cc1ccc(O)c(C(=O)c2cc(C(=O)NCCC(C)C)c(=O)n(CCC(C)C)c2)c1 | -9% | -56* | -6% | -10% | 18µM* | 23µM*
O=C(Oc1ccccc1)N1CCC2(CCN(Cc3ccccc3)CC2)CC1 | nt | nt | nt | nt | -8% | 6%
COC(=O)[C@]1(C)CC[C@@]2(C)CC[C@@]3(C)C4=CC=C5C(=CC(=O)C(O)=C5C)[C@@]4(C)CC[C@@]3(C)C2C1 (stereo not given in full) | nt | nt | nt | nt | 0.73µM* | 1µM*
CCCNC(=O)N1[C@H]2CC[C@@H]1C(C(=O)OC)=C(c1cc3ccccc3s1)C2 | 3% | 5 | 2% | 0% | nt | 12µM*
Oc1c(Cl)cc(Cl)cc1CN1CCN(Cc2ccccc2)CC1 | 4% | 5 | -1% | nt | -24% | -16%
SMILES | HT1080-NT tox | IL1B secr inh | HT1080 IDH1KD tx | uPA generation | DT40 TDP1 no CPT | TDP1 cell CPT
CC1CCCCC12C(=O)NC(=O)NC2=O (stereo not given) | 0% | 10 | -1% | 13% | -11% | -10%
Cc1[nH]ccc2c1[nH]c1cc(=O)ccc12 | ? | -26 | ? | -10% | 13µM* | 8.2µM*
Cc1[nH]c2ccccc2c1C(=O)CN1CC=C(c2ccccc2)CC1 | 1% | -10 | -10% | 8% | ? | 16µM*
CC(=O)N1CCc2cc(S(=O)(=O)N3CCN(c4ccc(C)cc4)C(C)C3)ccc21 (stereo not given) | nt | nt | nt | nt | 21µM* | 23µM*
C[C@@H]1CN([C@@H](C)CO)C(=O)CCCn2nncc2CO[C@@H]1CN(C)C(=O)Oc1ccccc1 | 10% | 22 | 8% | nt | 1% | -5%
COC(=O)C1=C(c2cccc(C#N)c2)C[C@@H]2CC[C@H]1N2C(=O)NCCOc1ccccc1Cl | 6% | -4 | 5% | 13% | 16µM* | 18µM*
CC(C)[C@H](CN(N=O)[C@@H](Cc1ccccc1)CN(C)N=O)N(CCc1ccccc1)N=O | ? | -6 | -4% | 8% | 23µM* | 23µM*
CCn1c(C)[n+](CC(O)COCC2CC=CCC2)c2ccccc21 (stereo not given) | 3% | -13 | -24% | -4% | 23µM* | 21µM*
